The list is not random: actives were taken first. Their share in the collection is about 5.2%.
Sfp inh: inhibitors of Bacillus subtilis Sfp phosphopantetheinyl transferase; actives 3.5% (n = 310,000); Biochemical Sfp PPTase activity, qHTS; AID 1490; Q9F4F7; Potency, µM, without a hit: largest response in the series, negative = inhibition, hits mostly inhibitors;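 further: the enzyme is Sfp with the accession as filed and its product quenches rhodamine fluorescence; 0% = enzyme reaction without inhibitor and -100% = no enzyme wells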
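Fluorescence-quenching assay with 15 nM Sfp, 5 uM rhodamine-CoA and 12.5 uM BHQ-2-labelled ybbR peptide in pH 7.6 Hepes/MgCl2 buffer. Enzyme was pre-incubated with compound for 15 min at room temperature. Rate was taken from the 30-min fluorescence change (525/598 nm).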
TrxR1 substrate: substrates of rat thioredoxin reductase 1; Potency, µM (titrated, usually from 114 µM), for inactives: top-dose activity change, negative = substrate turnover; actives 0.01% (n = 390,000); purified TrxR1 substrate turnover, NADPH consumption readout; AID 588456; O89049; further: nearly all actives have a fitted effect of over 50% in size
Target sequence (O89049 whole entry, looked up): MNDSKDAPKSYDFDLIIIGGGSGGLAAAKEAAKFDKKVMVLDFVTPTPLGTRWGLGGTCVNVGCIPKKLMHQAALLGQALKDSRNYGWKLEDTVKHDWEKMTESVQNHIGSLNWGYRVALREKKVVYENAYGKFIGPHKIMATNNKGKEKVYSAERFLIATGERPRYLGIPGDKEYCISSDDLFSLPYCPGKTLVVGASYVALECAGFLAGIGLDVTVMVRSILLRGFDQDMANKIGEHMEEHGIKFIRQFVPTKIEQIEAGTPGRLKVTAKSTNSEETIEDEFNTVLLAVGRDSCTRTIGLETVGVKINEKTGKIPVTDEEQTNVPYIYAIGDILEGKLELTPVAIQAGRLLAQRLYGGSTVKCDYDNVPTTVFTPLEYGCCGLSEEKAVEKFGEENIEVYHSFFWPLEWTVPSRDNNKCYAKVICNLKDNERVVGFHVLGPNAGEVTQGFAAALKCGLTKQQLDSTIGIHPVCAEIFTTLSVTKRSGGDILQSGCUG
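Rat TrxR1, dispensed at 90 nM, was prereduced with 400 uM NADPH (final) for 5 min at ~22 deg C, then incubated with compound 15 min before 400 uM selenite. A first-read NADPH fluorescence drop versus no-compound background flagged substrates.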
PLK1 PBD inh: PLK1 (human) polo-box domain binding inhibition; Potency, µM, for the others: max response, negative = inhibition, actives largely listed as inhibitors; actives 2.8% (n = 360,000); Plk1 PBD binding of FITC phosphopeptide, fluorescence polarization; AID 720504; further: series mostly up to about 57 µM; nearly all actives have a fitted effect of over 65% in size
VDR inh: blocks the human vitamin D receptor; P11473; VDR-SRC2-3 peptide fluorescence polarization, 2 h; Potency, µM, inactives show max response, negative = inhibition, usual class: inhibitors; actives 0.93% (n = 400,000); AID 504847
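Reagent solutions, kept cold and dark, are dispensed first; compounds are then pinned in at 23 nl, plates briefly spun, and incubated 2 h at ambient temperature. Inhibition of VDR–SRC2-3 peptide binding is read by fluorescence polarization.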
TrxR1 inh: inhibitors of rat thioredoxin reductase 1; O89049; recombinant rTrxR1, NADPH fluorescence consumption, selenite substrate; Potency, µM (doses to about 114 µM), without a hit: at the highest dose activity change, negative = inhibition, actives largely listed as inhibitors; actives 1% (n = 390,000); AID 588453; further: nearly all actives have a fitted effect of over 65% in size
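Rat TrxR1 (90 nM in the dispensed reagent) was pre-reduced with 400 uM NADPH for 5 min at room temperature, then incubated with compound for 15 min. After 400 uM selenite was added, NADPH fluorescence (Ex 340/Em 450 nm) was followed for 8 min.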
IDH1 R132H inh: human IDH1 R132H inhibition; actives 0.093% (n = 390,000); IDH1-R132H enzyme, NADPH consumption, diaphorase/resazurin fluorescence; AID 602179; Potency, µM (doses to about 76.6 µM), without a hit: at the highest dose activity change, negative = inhibition, usual class: inhibitors; further: nearly all actives have a fitted effect of over 65% in size
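IDH1-R132H (0.5 ug/mL) preincubated 30 min with compound, then NADPH (0.016 mM) and alpha-KG (2 mM) added; 80 min at RT, pH 7.5. Remaining NADPH coupled via diaphorase/resazurin to fluorescence (540/590 nm); concentration-response curves normalized to no-enzyme control.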
Numbers without * were called inactive; ? = inconclusive; · = no result shown; [ ] = another dose, or the depositor's remark. The call rests on the fitted dose curve; in most records, active means well fitted curve in the direction sought with a large enough effect; inconclusive means small, poorly fitted or top-dose-only effect, or another doubt; inactive means no such curve, though single readings can be large; an effect the other way counts as inactive or inconclusive. Unless noted, on the % scale 0 is the no-effect control and ±100 the full control effect; potency means the concentration at half of the fitted maximal effect.

SMILES	Sfp inh	TrxR1 substrate	PLK1 PBD inh	VDR inh	TrxR1 inh	IDH1 R132H inh
O=C1CSc2ccc(S(=O)(=O)N3CCN(c4ccccc4)CC3)cc2N1	4%	2%	-1%	-5%	14%	-5%
COc1ccccc1NC(=O)CN1CCN(c2ccc(F)cc2)CC1	·	4%	24µM*	?	8%	-6%
O=c1cc(-c2cccc(O)c2O)oc2ccccc12	79µM*	·	·	·	·	·
CCCCn1c(=O)[nH]c(=O)c2c1nc(-c1ccc(-c3ccccc3Br)o1)n2CC	14µM*	3%	-19%	-10%	?	-3%
COC(=O)c1cncn1Cc1ccccc1	·	8%[57.1 µM]	2%	13%	1%[2.29 µM]	3%
COc1ccccc1N1CCN(C(=O)CSc2ccccc2)CC1	9%	-11%	?	-5%	17%[57.1 µM]	4%
COc1cccc(-n2nnnc2SCC(=O)Nc2ccc(C(C)=O)cc2)c1	1%	-6%	24µM*	?	-4%	5%
c1ccc(-c2cccc(N3CCCC4(CCNCC4)C3)c2)cc1	-23%	·	·	50µM*	·	·
COc1ccc(NC(=O)N2CCc3nc(-c4ccc(OC)cc4C)c4c(c3C2)CO[C@@H](c2ccccc2)C4)cc1	0%	·	·	·	·	·
CC(=O)Nc1ccc(NC(=O)c2nc(S(=O)(=O)Cc3ccc(F)cc3)ncc2Cl)cc1	·	-2%	·	?	1.3µM*	6%
CCOC(=O)c1c(NC(=O)c2cc(-c3cccc(Cl)c3)on2)sc(C)c1C	·	2%	·	-15%	13%	-18%
CC1CN(c2cc(-c3ccccc3)c3ccccc3n2)CC(C)O1 (stereo not drawn)	-24%	27%	-1%	2%	14%	2%
Cc1cccc(C(=O)c2c(N)sc3c2CCCC3)c1	45µM*	-6%	?	-22%	?	1%
CC(C)c1ccc(CNc2ccc(N3CCOCC3)cc2)cc1	45µM*	-4%[57.1 µM]	-10%	-28%	11%[57.1 µM]	8%
Fc1ccccc1/C=N/n1c(COc2ccccc2)n[nH]c1=S	56µM*	12%[57.1 µM]	24µM*	-6%	-17%[57.1 µM]	13%
c1ccc(-c2c(-c3ccccc3)n(Cc3ccco3)c3ncnc(NCCCn4ccnc4)c23)cc1	63µM*	55%	?	8%	?	29µM*
CCN(CC)CCN(C(=O)c1ccc2c(c1)OCCO2)c1nc2cc3c(cc2s1)OCO3	-7%	-7%	-4%	-9%	8%	3%
Cc1ccc(NC(=O)CNc2cccc(S(=O)(=O)N3CCOCC3)c2)cc1F	·	-13%	-11%	-7%	-5%	-11%
Cc1cc(C)c(NC(=O)CN2c3ccccc3S(=O)(=O)c3ccccc32)c(C)c1	·	3%[57.1 µM]	·	11%	24%[57.1 µM]	19%
O=C(/C=C/c1ccc(N2CCCCC2)c([N+](=O)[O-])c1)c1ccc(O)cc1	-2%	-5%[57.1 µM]	-7%	?	-3%[57.1 µM]	-3%
CCN(CC)CCN1C(=O)/C(=C\c2ccc(Cl)c([N+](=O)[O-])c2)SC1=Nc1ccc(OC)cc1	45µM*	-8%	-14%	?	-16%	-8%
CN(C)/C=C\C(=C/C(=O)C(F)(F)F)Nc1ccccc1Oc1ccccc1	45µM*	-7%	-5%	13%	-4%	-6%
Cc1ccc(S(=O)(=O)Nc2ccc(Cl)cn2)cc1C	16%	4%	-8%	0%	26%	12%
Cc1sc2ncn(CC(=O)N3CCN(c4cccc(Cl)c4)CC3)c(=O)c2c1S(=O)(=O)N1CCN(c2ncccn2)CC1	·	-1%	·	5%	7%	13%
CCc1cccc(-n2nnc(-c3nsc(NC(=O)c4cccs4)n3)c2C)c1	·	13%[57.1 µM]	·	6%	28%[57.1 µM]	-3%
SMILES	Sfp inh	TrxR1 substrate	PLK1 PBD inh	VDR inh	TrxR1 inh	IDH1 R132H inh
CC(=O)O[C@@H]1CC2C(C)(C)C(=O)C=C[C@]2(C)C2CC[C@]3(C)C(=CC[C@H]3C3CO[C@@H](C(C)(C)O)[C@H](O)C3)[C@@]21C (stereo partly drawn)	89µM*	·	·	-16%	·	·
CN(C)c1ccc(C=Nc2ccc(/C=C3\C=Cc4ccccc43)cc2)cc1	·	-24%	·	·	-36%	·
O=C(CCN1C(=O)/C(=C/c2cccs2)SC1=S)Nc1ccc(C(=O)O)cc1	3%	-4%	-11%	-1%	1%	-10%
Nn1cnnc1N/N=C\c1ccc(-c2ccccc2[N+](=O)[O-])o1	45µM*	?	-18%	?	-10%	20%
CS(=O)(=O)Cc1ccc(C(=O)NCC2(N3CCCCC3)CCCCC2)cc1	19%	-17%[57.1 µM]	-1%	-4%	18%[57.1 µM]	6%
COc1ccc(NC(=O)Cc2ccccc2)cn1	-1%	6%	?	-2%	13%[57.1 µM]	-9%
Cn1c(SCC(N)=O)nnc1-c1ccccc1	3%	-16%[57.1 µM]	0%	2%	19%	0%
C/C(=N\Nc1ncc(Cl)cc1Cl)c1ccc2c(c1)OCO2	79µM*	0%	3%	-21%	-3%	0%
CC(=O)Nc1cncc(-c2cccc(C(=O)N(C)C)c2)n1	·	·	-2%	·	·	·
CCc1ccc2nc(N3C(=O)C(O)=C(C(=O)c4ccco4)C3c3cccs3)sc2c1 (stereo not drawn)	-16%	-12%	17µM*	?	?	13%
COc1ccc(-c2cnc(NCc3cc4c(cc3[N+](=O)[O-])OCO4)n2C)cc1	50µM*	-7%	-1%	-2%	-15%	4%
Cc1ccc(Nc2nc(-c3sc(N)nc3C)cs2)cc1	?	-11%	?	79µM*	-16%	13%
COC(=O)c1ccc(CSc2ccc3nnc(-c4ccccn4)n3n2)o1	40µM*	0%	0%	-5%	?	3%
COc1cc(/C=C2/C(=O)CNC2=O)ccc1O	?	-8%	29%	0%	?	1%
COc1cc(Cl)c(C)cc1NC(=O)CSc1nc2c(c(=O)[nH]1)CCC2	·	-2%	·	6%	4%	·
CC(C)(C)NC(=O)COC(=O)c1cncc(Br)c1	18%	6%[57.1 µM]	30µM*	-23%	7%[57.1 µM]	0%
CCOC(=O)c1c(NC(=O)/C=C\C(=O)O)sc(C)c1-c1ccccc1	20%	6%[57.1 µM]	21µM*	-26%	11%[11.4 µM]	-16%
Cc1ccc(N(Cc2cccs2)C(=O)c2ccccc2)cc1	·	-5%	·	-5%	11%	7%
CC(C)CN(CC(C)C)C(=O)c1cccc(S(=O)(=O)N2CCc3ccccc32)c1	6%	6%[57.1 µM]	24µM*	31%	26%[57.1 µM]	10%
CCOc1ccccc1OCC(=O)NCc1ccco1	-17%	7%	-21%	-2%	28µM*	4%
